Screens: PubChem, National Center for Advancing Translational Sciences (NCATS)
Only some compounds are listed: those with a hit (about 1.7% of all), similar ones and a draw of the others.
HEK293 tox: cytotoxic in the GLP-1 receptor inverse agonist counter-screen. Potency, µM (top dose mostly 38.3 µM), actives largely listed as inhibitors. 410,000 compounds, 0.13% hits. HEK293 cAMP-luciferase reporter cells, luminescence, 24 h. AID 624418;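 further: loss of luciferase light is scored as toxicity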
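1536-well qHTS counterscreen of the MLSMR; 200 cells/uL, 12 h pre-incubation, 23 nL cpd, 24 h at 37 deg C 5% CO2, luciferase detection reagent, 12 min RT, luminescence. Inhibition = undesired.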
GLP-1R agonist: activates the human GLP-1 receptor. 380,000 compounds, 0.007% hits. Potency, µM (series often up to 45.6 µM), most hits filed as activators. HEK293 GLP-1R CRE-luciferase, luminescence, 4-6 h; cells express a hypersensitive GLP-1R form
PTHR1 agonist: PTHR1 (human) receptor agonism. Q03431. HEK293 GP2 PTHR1 cells, GloSensor cAMP luminescence, 1 h. Potency, µM (top dose mostly 115 µM), actives largely listed as activators. 410,000 compounds, 0.075% hits. AID 743266; further: nearly all actives have a fitted effect of over 55% in size
Target sequence (Q03431 whole entry, looked up): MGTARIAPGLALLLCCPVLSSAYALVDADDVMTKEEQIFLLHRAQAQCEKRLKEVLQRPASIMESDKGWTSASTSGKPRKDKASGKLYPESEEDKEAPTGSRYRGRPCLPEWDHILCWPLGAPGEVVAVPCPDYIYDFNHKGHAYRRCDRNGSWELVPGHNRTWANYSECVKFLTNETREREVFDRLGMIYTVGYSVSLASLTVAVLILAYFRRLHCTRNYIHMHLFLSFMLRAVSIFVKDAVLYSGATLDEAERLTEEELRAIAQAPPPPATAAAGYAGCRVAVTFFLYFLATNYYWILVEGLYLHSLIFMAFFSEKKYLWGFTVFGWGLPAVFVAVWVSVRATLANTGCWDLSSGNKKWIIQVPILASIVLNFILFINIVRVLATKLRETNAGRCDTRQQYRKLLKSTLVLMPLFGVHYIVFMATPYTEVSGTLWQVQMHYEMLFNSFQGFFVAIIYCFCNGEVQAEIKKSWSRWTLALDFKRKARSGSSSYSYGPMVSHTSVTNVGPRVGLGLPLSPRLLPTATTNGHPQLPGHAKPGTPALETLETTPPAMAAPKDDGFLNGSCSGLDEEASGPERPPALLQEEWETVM
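HEK-293-derived GP2 cells expressing PTHR1 and a GloSensor cAMP reporter, 3,000/well, plated overnight, given luciferin plus IBMX (each 0.5 mM as added) for 1 h at 37 °C, then compound for 1 h at 37 °C. Luminescence was read after 15 min at room temperature.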
GLP1R inv ag: inverse agonists of human GLP-1 receptor; P43220; HEK293 GLP-1R CRE-luciferase, luminescence, 24 h; GLP-1R form is constitutively active; Potency, µM (top dose mostly 38.3 µM), usual class: inhibitors; 410,000 compounds, 1.6% hits; further: nearly all actives have a fitted effect of over 55% in size
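Readout was luciferase luminescence, measured 12 min after detection reagent at room temperature. Beforehand, GLP-1R reporter HEK293 cells had sat 12 h, then received compounds for 24 hr at 37 deg C.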
Hits are given with their value; n = inactive; u = inconclusive; x = no result given. The call rests on the fitted dose curve; in most records, active means well fitted curve in the direction sought with a large enough effect; inconclusive means small, poorly fitted or top-dose-only effect, or another doubt; inactive means no such curve, though single readings can be large; an effect the other way counts as inactive or inconclusive.

SMILES	HEK293 tox	GLP-1R agonist	PTHR1 agonist	GLP1R inv ag
CCCNS(=O)(=O)c1ccc2nc(NC(=O)c3ccc(F)cc3)sc2c1	n	x	n	n
Cn1c(N)c(C(=O)COC(=O)c2ccccc2C(=O)c2ccc(Cl)cc2)c(=O)n(C)c1=O	n	n	n	11.2µM
CCOC(=O)/C(=N\Nc1ccccc1Cl)N(C)C1CCCCC1	n	n	n	8.9µM
CCCCOc1ccc(C(=O)OC2CC(C)N(C)CC2C)cc1 (stereo unspecified)	n	n	n	3.55µM
Cc1ccc2nc(Nc3ccc(C)c(F)c3)c3nncn3c2c1	n	x	n	n
CC(=O)NNC(=O)CC(=O)Nc1nc(C23CC4CC(CC(C4)C2)C3)cs1	n	n	n	u
Cc1cc(C)n(-c2nc(NCC3CCCO3)c3c4c(sc3n2)COC(C)(C)C4)n1 (stereo unspecified)	3.2µM	n	n	u
CC(C)(C)c1cc(C(=O)NNc2ccc(OC(F)(F)F)cc2)n(Cc2ccccc2)n1	n	n	n	2.2µM
CCOc1ccc(CCNC(=O)c2cc(=O)[nH]c3ccc(S(=O)(=O)N4CCCCC4C)cc23)cc1OCC (stereo unspecified)	n	x	n	n
Cc1cc(C)n(-c2nc(NCCCO)c3c4c(sc3n2)CCCC4)n1	u	n	n	u
Cn1cc(S(=O)(=O)N2CCCCC2)cc1C(=O)Nc1cccc(C#N)c1	n	n	n	n
CCOC(=O)c1c(-c2ccc(OC)cc2)csc1NC(=O)CSc1ccccc1	n	n	n	4.5µM
CCOC(=O)c1ccccc1NC(=O)NC(C)c1c(-n2cccc2)sc(C)c1C (stereo unspecified)	n	x	n	n
O=C(NCc1ccccc1)c1cnc2sc(N3CCCC3)nn2c1=O	n	x	n	n
CCC1=NN(C(=O)c2ccc([N+](=O)[O-])cc2)C(O)(c2ccccc2)C1 (stereo unspecified)	u	n	n	0.794µM
COc1ccc(C2NC(c3ccc(OC)cc3)C(c3ccccc3)C(=O)C2c2ccccc2)cc1 (stereo unspecified)	n	n	n	5.6µM
COC(=O)[C@@]12CCCCN1[C@H](c1ccc(-c3ccc(F)cc3)c(OC)c1)[C@@H]1C(=O)N(C)C(=O)[C@@H]12	n	n	n	10µM
Cc1cc(C)n(-c2nc(NCCO)c3c4c(sc3n2)CCCC4)n1	u	n	n	4.5µM
CC(C)C1=NN(C(=O)c2ccccc2)C(O)(C(C)(C)C)C1 (stereo unspecified)	u	n	n	13µM
CN1CCN(c2ccc(NC(=O)COc3ccc4ccccc4c3)cc2)CC1	n	n	n	7.1µM
O=C(NCC(O)COc1ccc([N+](=O)[O-])cc1)Nc1ccccc1 (stereo unspecified)	u	n	n	n
N#CCCn1cc(/C=C2\NC(=S)N(c3ccccc3)C2=O)c(-c2ccc(-c3ccccc3)cc2)n1	n	n	n	7.9µM
O=C1C2C3C=CC(C3)C2C(=O)N1CCN1CCN(S(=O)(=O)c2ccc3ccccc3c2)CC1 (stereo unspecified)	n	n	n	11.2µM
COc1cc([N+](=O)[O-])ccc1NC(=O)CC1SC(=Nc2ccc(F)cc2)N(CCC2=CCCCC2)C1=O (stereo unspecified)	n	n	n	u
CCC(=O)N1CCN(c2ccccc2NC(=S)NC(=O)c2cccc([N+](=O)[O-])c2)CC1	n	n	n	u
SMILES	HEK293 tox	GLP-1R agonist	PTHR1 agonist	GLP1R inv ag
Cc1c(C(=O)OC(C)C)sc(NC(=O)C2c3ccccc3Oc3ccccc32)c1C(=O)OC(C)C	n	x	n	8.9µM
Cc1oc(-c2ccccc2)nc1CNS(=O)(=O)c1ccc(Cl)cc1	n	x	n	n
Cc1ccc(CN(Cc2ccco2)C(=O)COc2cccc(C)c2C)o1	n	x	n	11µM
Cc1cc(C)cc(N(CC(=O)Nc2cccc(C)n2)S(=O)(=O)c2c(C)noc2C)c1	n	n	n	8.9µM
CCC12C(=O)C(CC)(C(c3ccccc3)=C1c1ccccc1)[C@@H]1C(=O)N(c3ccc(C)cc3)C(=O)C12 (stereo partly specified)	n	n	n	n
CCCCNC(=O)C1CCN(c2nc3ccc(C)cc3[nH]2)CC1	n	x	n	n
COc1ccc(-c2oc3c(OC)c(OC)c(OC)c(O)c3c(=O)c2OC)cc1OC	n	n	n	2.8µM
C[C@@H]1CC=C[C@@H]2[C@H]1C(=O)N(Cc1ccccc1)[C@H]2c1ccccc1Br	n	n	n	n
Cc1ccc(-c2cn(-c3cccc(Cl)c3)c(S(=O)(=O)CC(=O)Nc3cccc(C)c3)n2)cc1	n	x	n	8.9µM
Cc1ccc(S(=O)(=O)N(C)c2cc(S(=O)(=O)N3CCC(C)CC3)c(C)cc2C)cc1	n	n	n	13µM
Cc1ccc(-c2cc(C(=O)O)n(Cc3ccccc3)n2)cc1	n	x	n	n
COc1cccc(N2CCN(C(=O)c3ccc4c(=O)n(CCc5ccccc5)c(=O)[nH]c4c3)CC2)c1	n	n	n	n
CO/N=C(/C(=O)N[C@@H]1C(=O)N2C(C(=O)OC(C)OC(C)=O)=C(COC(N)=O)CS[C@H]12)c1ccco1 (stereo partly specified)	x	n	x	x
CCNC(=S)Nc1ccc(N(c2ccccc2)C(C)C)cc1	n	n	n	u
Brc1ccc(-c2nnc(-c3ccccc3)c(N3CCSCC3)n2)cc1	n	n	n	8.91µM
CC(C)(C)c1cc(/C=N/O)cc(C(C)(C)C)c1O	n	n	n	10µM
CCC1=NN(C(=O)c2ccc(Cl)cc2)C(O)(c2ccc(C)cc2)C1 (stereo unspecified)	u	n	n	2.82µM
COc1ccc(-c2ccccc2[C@H]2[C@@H]3C=CC[C@@H](C)[C@@H]3C(=O)N2Cc2ccccc2)cc1	n	n	n	8.9µM
CC(=O)N1CCCc2cc(S(=O)(=O)N3CCC(C(=O)NCc4ccc(N(C)C)cc4)CC3)ccc21	n	x	n	n
Cc1cc(C)n(-c2nc(NCC(C)O)c3c4c(sc3n2)COC(C)(C)C4)n1 (stereo unspecified)	u	n	n	n
Cc1cc(N2CCC(C)CC2)nc2ccc(NC(=O)/C=C/c3cccc(Cl)c3)cc12	n	n	n	n
CCN(Cc1ccccc1)S(=O)(=O)c1cc(C(=O)Nc2cc(Cl)cc(Cl)c2)ccc1F	n	x	n	u
c1ccc(CNc2nc3c(-c4ccccc4)nnn3c3ccccc23)cc1	n	x	n	n
O=C(CN1CCOCC1)Nc1cccc(C(=O)Nc2cccc(C(F)(F)F)c2)c1	u	n	n	n
Cc1cccc(N2CCN(C(=O)c3ccc(CS(=O)Cc4ccc(Cl)cc4)o3)CC2)c1C (stereo unspecified)	n	n	n	10µM
CCN1CC(CN(C)Cc2cn(-c3ccc(C)cc3)nc2-c2ccc(F)cc2)CC1=O (stereo unspecified)	n	n	n	u
COc1ccc(NC(=O)Cn2c(=O)n(Cc3ccco3)c(=O)c3cc(OC)c(OC)cc32)cc1	n	n	n	n
